# From paper PMC5540273 (PLoS ONE, 2017)
# Experiments:
# Conditions in all cases: concentration: 1 μM, replicates: in singlicate; n = 1
# MAPKAPK5 = tested on: MAPKAPK5
# MARK1 = tested on: MARK1
# MARK2 = tested on: MARK2
# MARK3 = tested on: MARK3
# MARK4 = tested on: MARK4
# MAST1 = tested on: MAST1
# MEK1 = tested on: T1, MEK1
# T1 construct: gene MAP2K1
# MEK2 = tested on: T2, MEK2
# T2 construct: gene MAP2K2
# MEK3 = tested on: T3, MEK3
# T3 construct: gene MAP2K3
# MEK4 = tested on: T4, MEK4
# T4 construct: gene MAP2K4
# MEK5 = tested on: T5, MEK5
# T5 construct: gene MAP2K5
# MEK6 = tested on: T6, MEK6
# T6 construct: gene MAP2K6
# MELK = tested on: MELK
# MERTK = tested on: MERTK
# MET = tested on: MET
# MINK = tested on: T7, MINK
# T7 construct: gene MINK1
# MKK7 = tested on: MKK7
# MKNK1 = tested on: MKNK1
# MKNK2 = tested on: MKNK2
# MLCK = tested on: T8, MLCK
# T8 construct: gene MYLK3
# 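Also: KINOMEscan kinase panel screen.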
Structure (SMILES),%Inh (MAPKAPK5),%Inh (MARK1),%Inh (MARK2),%Inh (MARK3),%Inh (MARK4),%Inh (MAST1),%Inh (MEK1),%Inh (MEK2),%Inh (MEK3),%Inh (MEK4),%Inh (MEK5),%Inh (MEK6),%Inh (MELK),%Inh (MERTK),%Inh (MET),%Inh (MINK),%Inh (MKK7),%Inh (MKNK1),%Inh (MKNK2),%Inh (MLCK)
CSc1cccc2c(-c3ccncn3)c(-c3ccc(F)cc3)nn12 [GW514786],0%,0%,0%,0%,0%,0%,0%,0%,0%,4%,15%,0%,20%,39%,23%,5%,0%,14%,1%,0%
O=C(Nc1ccccc1F)NC1CCN(c2ccnc(Nc3ccc(F)cc3)n2)CC1 [GSK1379800],0%,0%,0%,0%,2%,0%,0%,0%,0%,4%,13%,0%,15%,0%,0%,0%,17%,0%,0%,0%
CN1CCN(Cc2cccc(-c3ccc4c(Nc5ccc(Oc6ccccc6)cc5)ccnc4c3)c2)CC1 [GW578342],0%,0%,5%,0%,0%,47%,54%,55%,0%,9%,100%,0%,16%,0%,5%,9%,7%,8%,51%,1%
COCCOCCOc1cc2ncc3c4ccc(C#N)cc4[nH]c3c2cc1OC,0%,0%,13%,7%,0%,69%,48%,80%,12%,0%,100%,0%,54%,0%,10%,90.9%,0%,95.4%,99.7%,95.8%
CCc1ccc(-c2ccc3c(c2)-c2c(cnn2C)S(=O)(=O)N3C)cc1,0%,0%,0%,3%,7%,0%,1%,0%,0%,6%,0%,0%,0%,0%,26%,0%,0%,0%,0%,1%
Nc1ncc(-c2cccnc2)c2scc(-c3ccc4c(c3)CCN4C(=O)Cc3ccccc3)c12 [GSK683281],0%,0%,0%,19%,0%,0%,0%,1%,0%,66%,99.7%,0%,100%,69%,33%,41%,30%,5%,15%,14%
c1ccc(-c2n[nH]cc2Nc2ccnc3ccccc23)nc1 [GW694077],0%,0%,0%,0%,1%,3%,0%,0%,92.5%,92.8%,31%,8%,21%,0%,100%,61%,0%,13%,85%,2%
O=C(Nc1n[nH]c2nc(-c3ccc(O)cc3)ccc12)C1CC1 [SB-710363],4%,0%,38%,0%,0%,36%,0%,8%,36%,10%,81%,0%,46%,8%,0%,72%,0%,43%,54%,57%
CCCCc1nn2ncccc2c1-c1ccnc(Nc2ccc(N3CCN(C)CC3)cc2)n1 [GW684941],0%,0%,0%,32%,0%,31%,0%,0%,0%,32%,98.9%,0%,0%,56%,8%,43%,0%,9%,64%,0%
FC(F)(F)c1ccc(/C=C/c2cncnc2Nc2ccc3[nH]c(Cc4ccccc4)nc3c2)cc1 [GW709199],0%,0%,0%,28%,8%,5%,0%,25%,0%,0%,32%,0%,0%,4%,16%,1%,0%,0%,0%,0%
COc1ccc(CNC(=O)NC2CCN(c3ccnc(Nc4ccc(F)cc4)n3)CC2)cc1 [GSK1379788],0%,0%,0%,0%,0%,3%,0%,9%,0%,45%,9%,0%,0%,0%,0%,0%,0%,2%,0%,0%
Cn1cc(-c2ccc3c(c2)CCN3C(=O)Cc2cccc(Cl)c2)c2c(N)ncnc21 [GSK2606590],0%,2%,2%,3%,11%,0%,19%,0%,0%,33%,99.8%,0%,0%,79%,45%,0%,28%,21%,23%,6%
Cc1ccc(C)c(NC(=O)NC2CCN(c3ccnc(Nc4ccc(F)cc4)n3)C2)c1 (stereo not shown) [GSK1379720],0%,0%,0%,0%,0%,35%,0%,0%,0%,4%,50%,0%,0%,21%,0%,0%,0%,0%,0%,22%
COc1cc2c(cc1OCCN1CCNCC1)ncc1c3ccc(C#N)cc3[nH]c21,0%,0%,8%,0%,0%,83%,34%,57%,34%,18%,99.6%,0%,35%,0%,5%,86%,12%,100%,99%,97.5%
COc1cccc(-c2ccc3c(NC(=O)C4CC4)n[nH]c3n2)c1 [SB-710903],0%,0%,0%,0%,9%,42%,0%,0%,0%,17%,61%,0%,0%,38%,28%,76%,0%,32%,21%,47%
COc1cc(Nc2nccc(N3CCC(NC(=O)c4cc5ccccc5s4)C3)n2)cc(OC)c1OC (stereo not shown) [GSK1379760],1%,7%,12%,0%,22%,1%,7%,0%,3%,0%,88%,0%,15%,45%,31%,0%,38%,30%,21%,0%
CCS(=O)(=O)c1ccc(OC)c(Nc2nccc(-c3c(-c4cccc(NC(=O)c5c(F)cccc5F)c4)nn4ncccc34)n2)c1 [GSK326180],0%,6%,22%,0%,9%,0%,31%,18%,2%,25%,99.6%,0%,0%,9%,2%,0%,14%,3%,12%,0%
